Assay outcomes: PubChem, several laboratories
Rows were chosen to be rich in hits. Some 3.9% of all compounds tested hit in one or more screens of this group.
CCHF vOTU inh: blocks the CCHF virus ovarian tumor domain protease; AID 651958; inhibition, % at 11.5 µM; CCHFV vOTU protease, Pep-AMC fluorescence; 370,000 tested, 0.55% active; in the data active = inhibition above about 30%; also: 0% = vehicle wells with enzyme and 100% = no enzyme wells
BH1578 lux ind: inducers of Vibrio cholerae quorum light production without autoinducers; V. cholerae BH1578 lux reporter, luminescence, 6 h; 350,000 tested, 0.16% active; activation, % at 18.7 µM; in the data active = activation mostly above about 9.7%, no sharp cut-off
FBA Mtb inh: Mtb fructose-bisphosphate aldolase inhibition. inhibition, % at 1 µM. purified M. tuberculosis FBA, fluorescence read-out. 360,000 tested, 2.3% active. AID 588726;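 also: 0% = vehicle and 100% = reference inhibitor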
Target sequence (P9WQA3 whole entry, looked up): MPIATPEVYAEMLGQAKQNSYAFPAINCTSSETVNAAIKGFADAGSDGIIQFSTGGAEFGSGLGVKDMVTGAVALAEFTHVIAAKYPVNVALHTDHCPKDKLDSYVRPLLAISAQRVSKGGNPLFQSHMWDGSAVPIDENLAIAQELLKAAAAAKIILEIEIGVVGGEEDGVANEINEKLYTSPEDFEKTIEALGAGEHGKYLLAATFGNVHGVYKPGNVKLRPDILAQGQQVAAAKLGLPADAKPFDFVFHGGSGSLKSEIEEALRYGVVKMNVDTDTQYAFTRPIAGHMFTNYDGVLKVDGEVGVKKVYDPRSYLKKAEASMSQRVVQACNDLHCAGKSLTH
GDH-TPI counter-1: counter-screen for M. tuberculosis FBA inhibitors: GDH-TPI coupled enzymes | inhibition, % at 4.8 µM | 360,000 tested, 1.2% active | GDH-TPI coupled enzyme counterscreen, NADH absorbance | AID 588335; in the data active = inhibition above about 30%;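 also: 0% = DMSO wells and 100% = wells lacking the enzyme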
Mtb FBA confirm: Mtb FBA inhibition, confirmed; 5,600 tested, 78% active; AID 651616; shares compounds with FBA Mtb inh; purified M. tuberculosis FBA, fluorescence read-out; inhibition, % at 1 µM;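 also: 0% = vehicle wells and 100% = reference inhibitor wells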
GDH-TPI counter-2: GDH-TPI inhibition counter-screen for FBA inhibitors | shares compounds with FBA Mtb inh | GDH-TPI coupled enzyme counterscreen, fluorescence | inhibition, % at 1 µM | 5,600 tested, 81% active | AID 652141; in the data active = inhibition above about 10%
* marks the source's active call; other numbers are inactive results; i = inactive; . = not tested or not shown; + = active, no number. Rule as the data show it, unless noted: active = inhibition above about 27%; inactive = the rest.

SMILES	CCHF vOTU inh	BH1578 lux ind	FBA Mtb inh	GDH-TPI counter-1	Mtb FBA confirm	GDH-TPI counter-2
Cc1cnc(N)c2c(=O)oc3ccccc3c12	-60	i	61*	0	+	+
Cc1ccccc1CNC(=O)c1ccccc1NS(C)(=O)=O	-25	1	59*	14	60*	51*
O=S(=O)(Nc1nccs1)c1ccc(NCc2cc(Br)cc(Br)c2O)cc1	16	0	7	17	.	.
CNC(=O)CC1C(=O)N(c2ccc(F)cc2)C(=S)N1NC(=O)c1ccc(Cl)cc1 (stereo not given)	7	-6	10	0	.	.
Cc1cc(OCC(=O)NCc2ccncc2)c2c3c(c(=O)oc2c1)CCCC3	-18	0	85*	4	122*	94*
Cc1cc(OCC(=O)NCc2cccnc2)c2c(C)cc(=O)oc2c1	-2	1	68*	12	-6	-6
CC(=O)Nc1nc2ccc(-c3nc4ccccc4o3)cc2s1	-22	i	105*	23	92*	75*
CCOc1ccc(-c2nc(C#N)c(N3CCN(C)CC3)o2)cc1	-24	-7	69*	33*	+	+
O=C(Cn1nc(-c2ccccc2)c2ccccc2c1=O)NCCN1CCOCC1	1	-2	3	5	.	.
COc1ccc(C(=O)N/N=C(\c2ccccc2)c2ccccn2)cc1	1	-3	49*	17	147*	116*
C#CCn1c(-c2cccs2)nc2ccccc21	-8	-1	68*	10	61*	39*
Cc1ccc(Cn2c(SCCN3CCCCC3)nc3c2c(=O)n(C)c(=O)n3C)cc1	1	i	63*	6	14	11*
O=C(O)c1ccc2c(c1)C(=O)N(CCCCCCCN1C(=O)c3ccc(C(=O)O)cc3C1=O)C2=O	5	0	-1	2	.	.
Clc1ccc2nc(-c3ccc(Cl)nc3)[nH]c2c1	-14	-10	36*	14	107*	82*
Cc1ccc(C=Nc2ccccc2C(=O)Nc2ccccc2)cc1	-55	0	39*	7	136*	103*
Cc1ccc(NC(=O)CSC(C)C(=O)OCc2cc(=O)oc3cc(O)ccc23)cc1 (stereo not given)	-59	0	41*	12	+	+
Cc1ccccc1N1CCN(CC(=O)Nc2ccccc2C(=O)NC2CC2)CC1	14	2	0	-4	.	.
CCOC(=O)c1cn2nc(Oc3ccc(NC(C)=O)cc3)ccc2n1	9	0	-5	-8	.	.
COc1ccccc1/C=N/NC(=O)c1csc(C)c1C	6	-1	2	17	.	.
COC(=O)c1cnn2c(C)c(Cc3cccc(F)c3)c(C)nc12	-14	0	43*	8	7	1
Cc1cc(-c2ccccc2)n2nc(N)nc2n1	-25	-1	34*	2	97*	76*
COc1ccc(CNc2nc3nc(C)cc(C)n3n2)cc1	2	0	8	4	.	.
NS(=O)(=O)c1cccc(NC(=O)/C=C/c2cccs2)c1	-4	3	-2	18	.	.
COc1cc(Cl)c(NS(=O)(=O)c2c(C(=O)N3CCCC3)c(C)n(C)c2C)c(OC)c1	8	0	1	-2	.	.
CCC(C)Nc1nnc(SCC(=O)c2c(N)n(C3CC3)c(=O)[nH]c2=O)s1 (stereo not given)	-13	.	-2	-6	.	.
SMILES	CCHF vOTU inh	BH1578 lux ind	FBA Mtb inh	GDH-TPI counter-1	Mtb FBA confirm	GDH-TPI counter-2
CC(C)Oc1ccc(F)cc1-c1cc(C(=O)N2CCc3ccccc3C2)[nH]n1	5	0	3	15	.	.
CCOC(=O)c1cc2c(=O)n3cccc(C)c3nc2n(Cc2ccco2)c1=NC(=O)c1cccnc1	-64	1	106*	20	31*	35*
O=C(Nc1ccc(S(=O)(=O)Nc2nccs2)cc1)c1nn(-c2ccccc2)ccc1=O	2	0	-1	16	.	.
COc1ccc(/C=C(\C)C(=O)c2c(C)cc(C)[nH]c2=O)cc1	0	0	-9	27	.	.
COC(=O)CSc1nc(-c2cccs2)ccc1C#N	-44	0	71*	-4	+	+
C=CCNc1cnn(-c2ccc(C)cc2)c(=O)c1Sc1ccc(C)cc1	3	0	41*	3	56*	47*
COc1c(C)oc2cc(O)ccc2c1=O	-74	0	87*	11	58*	40*
COc1ccc(CCNC(C)C(=O)Nc2ccc(S(N)(=O)=O)cc2)cc1 (stereo not given)	-8	1	-2	-2	.	.
